Compounds with a hit are over-represented: about 7.3% of the library has one in this group of screens.
SMN2 splice up – qHTS Assay for Enhancers of SMN2 Splice Variant Expression; HEK293 SMN2-luciferase splicing reporter, luminescence, 30-36 h; AID 1458, 2008; Potency, µM (doses to about 46.1 µM), for inactives: at the highest dose activity change, positive = activation, usual class: activators; 210,000 tested, 2.8% active; also: % of control where 0% means no effect; nearly all actives have a fitted effect of over 55% in size
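HEK293 cells carry an SMN2 minigene-luciferase reporter in which exon 7 inclusion puts luciferase in frame. Cells were seeded at 2000 cells/well, attached for 10-12 hours, then exposed to compounds for 30-36 hours at 37C before ONE-Glo luminescence.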
ELG1 genotoxic – qHTS screen for small molecules that induce genotoxicity in human embryonic kidney (HEK293T) cells expressing luciferase-tagged ELG1; AID 504466, 2011; 330,000 tested, 1.3% active; Potency, µM (highest dose often 46 µM), without a hit: at the highest dose activity change, positive = activation, usual class: activators; HEK293T ELG1-luciferase reporter, luminescence, 16 h; also: % of control where 0% means no effect; nearly all actives have a fitted effect of over 60% in size
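Genotoxic stress is detected as increased luminescence from luciferase-tagged ELG1 in HEK293T cells, measured with ONE-Glo after a 16 hr treatment at 37 °C.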
FLuc counter – qHTS profiling assay for firefly luciferase inhibitor/activator using purifed enzyme and Km concentrations of substrates (counterscreen for miR-21 project); purified FLuc, Km substrates, luminescence inhibition; Potency, µM (titrated, usually from 57.5 µM), for the others: at the top dose activity change, negative = inhibition, most hits filed as inhibitors; 360,000 tested, 6.9% active;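 also: plate controls were vehicle for no effect and reference inhibitor for full effect; nearly all actives have a fitted effect of over 55% in size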
Target sequence (P08659 whole entry, looked up): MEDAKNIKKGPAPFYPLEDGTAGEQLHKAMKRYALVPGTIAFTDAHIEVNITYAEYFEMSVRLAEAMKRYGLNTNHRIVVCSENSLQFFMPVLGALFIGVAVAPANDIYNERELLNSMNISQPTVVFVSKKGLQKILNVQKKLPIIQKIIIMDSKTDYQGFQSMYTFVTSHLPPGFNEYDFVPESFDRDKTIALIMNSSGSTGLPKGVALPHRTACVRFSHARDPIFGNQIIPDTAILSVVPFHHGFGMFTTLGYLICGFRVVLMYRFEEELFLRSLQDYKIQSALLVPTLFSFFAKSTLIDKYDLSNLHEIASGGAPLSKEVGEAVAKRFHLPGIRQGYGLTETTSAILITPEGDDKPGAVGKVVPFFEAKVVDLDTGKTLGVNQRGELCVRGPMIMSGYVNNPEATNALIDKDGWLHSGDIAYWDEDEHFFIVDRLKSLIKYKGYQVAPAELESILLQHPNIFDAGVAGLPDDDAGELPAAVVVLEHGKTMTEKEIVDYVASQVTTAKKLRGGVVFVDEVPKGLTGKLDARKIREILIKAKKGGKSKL
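Biochemical qHTS of compounds, final roughly 60 µM downward over six points, against 10 nM purified firefly luciferase using Km concentrations of substrates (10 uM D-luciferin, 10 uM ATP) in Tris acetate pH 7.5 buffer; luminescence output.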
Rab9 prom act – qHTS Assay for Rab9 Promoter Activators | Huh7 Rab9 promoter-luciferase reporter, luminescence, 24 h | Potency, µM (titrated, usually from 9.22 µM), for inactives: top-dose activation, negative = inhibition, most hits filed as activators | 320,000 tested, 2.8% active | AID 485297, 2010; also: % of control where 0% means no effect; nearly all actives have a fitted effect of over 60% in size
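Cells were plated at 1500 per well in reduced-serum medium with 10% FBS and left 2 h. Compound in DMSO was then added for 24 h at 37 °C. Reporter signal was read by luminescence after 10 min with luciferase detection reagent.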
KinaseGlo FLuc – Counterscreen for Luciferase (Kinase-Glo TM) Inhibition; Luciferin 4-monooxygenase (Photuris pensylvanica), Q27757; Kinase-Glo luciferase, ATP luminescence, 8 min; Potency, µM (highest dose often 38.3 µM), inactives show at the top dose activity change, negative = inhibition, usual class: inhibitors; 200,000 tested, 0.28% active; AID 1379, 2008; also: % is scaled to controls: 0 for no effect and ±100 for the full control effect; nearly all actives have a fitted effect of over 60% in size
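Kinase-Glo luciferase light output from ATP and luciferin was measured with 10 uM ATP, within the enzyme's linear range. Buffer: 50 mM imidazole pH 7.2, 50 mM KCl, 7 mM MgCl2, 0.01% Tween 20, 0.05% BSA; luminescence read after 8 min at ambient temperature.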
NPC1 prom act – qHTS Assay for NPC1 Promoter Activators. Huh7 NPC1 promoter luciferase reporter, 24 h. Potency, µM (titrated, usually from 9.22 µM), for inactives: at the highest dose activation, usual class: activators. 320,000 tested, 2.4% active; also: % of control where 0% means no effect; nearly all actives have a fitted effect of over 60% in size
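Luminescence from an NPC1 promoter-driven luciferase reporter in stably transfected Huh7 cells was measured after 24 h compound treatment at 37 °C, followed by 10 min ambient incubation with luciferase detection reagent.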
* = called active by the depositor; ? = inconclusive; / = no result given; [ ] = dose if it differs, or a comment. Calls follow the shape of the dose curve; as a rule, active = well fitted curve in the direction sought with a large enough effect; inconclusive = small, poorly fitted or top-dose-only effect, or another doubt; inactive = no such curve, though single readings can be large; an effect the other way counts as inactive or inconclusive. Potency is read from the fitted curve at half-maximal effect.

SMILES	SMN2 splice up	ELG1 genotoxic	FLuc counter	Rab9 prom act	KinaseGlo FLuc	NPC1 prom act
CCc1ccc(-c2ccc(SCC(=O)NCC3CCCO3)nn2)cc1 (configuration not stated)	14µM*	9%	3.4µM*	?	-2%	?
CC1CC(C)CN(C(=O)c2cc3cc(Br)cc(Br)c3o2)C1 (configuration not stated)	11%	?	17µM*	17%	3%	15%
C=CCOC(=O)C1(C(NC(=O)OC)c2ccccc2)C(=O)Cc2ccccc21 (configuration not stated)	3%	/	/	/	-2%	/
Cc1ccc(-c2cc(C(=O)N3CCOCC3)c3ccccc3n2)o1	/	8%	/	/	/	/
O=C(Nc1sc2c(c1C(=O)O)CCCC2)c1ccc(Cl)cc1	/	-2%	19µM*	27%	/	25%
O=c1c2ccccc2nc2sc3ccccc3n12	14µM*	?	5.4µM*	4µM*	-7%	4µM*
COc1cccc(NC(=O)Cc2nc(-c3ccccc3)sc2-c2ccc(C)cc2)c1	2%	1%	15µM*	8%	-2%	3%
COc1ccc(NC(=O)CSc2cn(CCNC(=O)c3ccc(OC)cc3)c3ccccc23)cc1	-28%	/	?	/	/	/
Cc1cc(C)n(-c2ccc(C(=O)Nc3ccc4c(c3)OCCO4)cc2)n1	17%	?	8.5µM*	?	-2%	?
CCc1ccc2c(c1)c(=O)c(C(=O)c1ccccc1)cn2CC(=O)Nc1ccc(C)c(Cl)c1	5%	/	-6%	/	/	/
Cc1csc(NC(=O)CSc2nc3sc(C)c(C)c3c(=O)[nH]2)n1	13%	12%	0%	3%	1%	0%
CN(C(=O)C1CCOC1)c1nnc(-c2ccncc2)s1 (configuration not stated)	?	-9%	-4%	-7%	-2%	-1%
COCCn1c(=S)[nH]c2sc3c(c2c1=O)CCCC3	/	-8%	-12%	3%	/	-1%
Cc1ccnc(NC(=O)c2ccc(N3C(=O)CCC3=O)cc2)c1	8%	16%	19µM*	?	-22%	?
COc1ccc2nc(NC(=O)c3cccc(S(=O)(=O)N4CCOCC4)c3)sc2c1	-29%	0%	11µM*	4%	2%	0%
CC(=C\c1ccccc1)/C=C1/SC(=S)N(C(C(=O)O)C(C)C)C1=O (configuration not stated)	-2%	0%	27µM*	1%	5%	1%
CC1=CC(c2ccccc2)=Nc2ccc(C)cc2N1	10µM*	12µM*	6.7µM*	4µM*	-25%	3.5µM*
Cc1cn2c(=O)c(S(=O)(=O)NCc3ccccc3Cl)c(C)nc2s1	/	/	-6%	/	/	/
O=C(Nc1cccnc1)c1sc(Nc2ccccc2F)nc1-c1ccccc1	/	11%	-1%	?	/	1%
CC(C)(C)n1cnc2cc(NCc3cccs3)ccc21	8.9µM*	20%	12µM*	?	-1%	?
COc1ccc2cc(S(=O)(=O)c3ccccc3F)c(=O)oc2c1	-10%	/	0%	/	/	/
COc1ccc(NC(=O)Nc2nnc(-c3ccccc3F)s2)cc1	14%	1%	-3%	2.8µM*	0%	?
N/C(=N\OC(=O)c1ccccc1Cl)c1cccc([N+](=O)[O-])c1	/	2.6µM*	1.2µM*	0.89µM*	/	1.4µM*
CNS(=O)(=O)c1cn(CC(=O)Nc2ccc(OC)cc2OC)cc1S(=O)(=O)NC	/	/	-2%	/	/	/
O=C(CSc1ncccn1)NC(=O)Nc1ccc2c(c1)OCCO2	8%	10%	24µM*	16%	-1%	2%
SMILES	SMN2 splice up	ELG1 genotoxic	FLuc counter	Rab9 prom act	KinaseGlo FLuc	NPC1 prom act
O=c1c2ccccc2nc(-c2ccco2)n1Cc1ccccc1	?	/	13µM*	/	-20%	/
CC(C)(C)C(=O)Nc1nnc(SCc2ccc(F)cc2)s1	-18%	?	?	18%	1%	17%
O=C1CCCC/C1=C\Nc1ccc(Cl)cn1	?	?	17µM*	?	-8%	?
CCCc1cc(=O)[nH]c(SCc2cc(C(=O)OC)c(C)o2)n1	-3%	2%	-1%	-2%	2%	1%
Oc1c(C=Nc2ccccc2Cl)[nH]c2ccccc12	/	?	?	3.5µM*	/	2.8µM*
Cc1cccc(NC(=O)c2cccc(OC(=S)N3CCOCC3)c2)c1	/	-3%	?	-4%	/	0%
Cn1c(CCc2ccc(N)cc2)nc2ccccc21	11µM*	?	12µM*	1.6µM*	-16%	3.2µM*
O=C(NCc1cccc(F)c1)c1ccc(NC(=O)c2nsc3ccccc23)cc1	/	/	4.8µM*	/	/	/
COc1ccc(-c2nn(-c3ccccc3)cc2CO)cc1OC	-4%	-8%	?	-4%	-1%	0%
O=C(C1CC1)N1CCN(c2nc3c(F)cc(F)cc3s2)CC1	/	/	-19%	/	/	/
N#CCc1nc(CSc2nc3ccccc3o2)cs1	4%	?	24µM*	?	-3%	?
Cc1c(Cl)cccc1NC(=O)Cn1cc(C(=O)C2CCCCC2)c2ccccc21	-41%	/	-1%	/	/	/
CCOC(=O)CC(NC(=O)CCc1c(C)nc2c(c1C)c(=O)n(C)c(=O)n2C)c1ccc(OCC)c(OC)c1 (configuration not stated)	2%	/	-2%	/	/	/
COc1cccc2cc(C(=O)OCC(=O)NCc3ccc4c(c3)OCO4)c(=O)oc12	/	?	11µM*	2%	/	-2%
COc1ccc(N2Cc3cccc(C(=O)Nc4cccc(F)c4)c3C2=O)cc1	-1%	/	-1%	/	/	/
O=C(NCCc1ccccc1)c1nn(-c2ccc(F)cc2)nc1CO	18%	/	7%	/	/	/
CCN1CCN(Cc2c(O)ccc3c2O/C(=C\C=C\c2ccccc2OC)C3=O)CC1	4%	-1%	4.8µM*	2%	4%	-1%
COC(=O)/C(=C1/Oc2ccc(C(C)(C)C)cc2S1)C(F)(F)F	-16%	?	4.8µM*	?	1%	?
CC(=O)N(c1ccccc1)c1nnc(-c2cnc(C)cn2)s1	/	9.2µM*	?	3.2µM*	1%	1.6µM*
Cc1c(C(=O)N/N=C/c2ccc(Cl)cc2)[nH]c2ccc(Cl)cc12	?	3%	-13%	-19%	-2%	-18%
O=C(Cc1cccs1)NC1C(=O)N2C(C(=O)[O-])=C(C[n+]3ccccc3)CSC12 (configuration not stated)	-2%	/	/	/	-14%	/
